Measurements: the supplement of paper PMC10849652
About 7,900 targets were measured; listed, in parts, are those with a hit and a random draw of the rest. About 0.6% of all pairs of compound and target were hits.

compound: CN(CCOC1=CC=C(C=C1)C[C@H]2C(=O)NC(=O)S2)C3=CC=CC=N3 (racemic) [rosiglitazone]; test: log2 fold change, soluble protein after heating vs DMSO (PISA); higher = thermal stabilisation; K562 cells, 10 uM, 30 min; active = over 0.2 and 3.5 SD of the protein, either way, in both replicates (recomputed)
Outline: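 K562 cells at 2×10^6 cells/mL were treated for 30 min with 10 μM compound, and aliquots were heated for 3 min over 48°C-58°C before pooling. Extraction used PBS with 0.5% NP-40 at 4°C, and soluble protein was the supernatant after 21,000xg for 90 min, measured by TMTpro 16plex LC-MS/MS with channel sums equalised. Thermal stability values, relative to control samples and from duplicates, are log2 fold changes.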

UniProt Q86X83, sequence (Q86X83 whole entry, looked up): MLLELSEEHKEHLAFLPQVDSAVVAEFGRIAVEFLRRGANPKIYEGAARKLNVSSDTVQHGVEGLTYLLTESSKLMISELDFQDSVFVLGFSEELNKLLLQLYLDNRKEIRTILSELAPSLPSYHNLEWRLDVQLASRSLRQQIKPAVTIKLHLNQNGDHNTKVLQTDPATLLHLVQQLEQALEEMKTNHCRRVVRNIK
UniProt Q00534, sequence (Q00534 whole entry, looked up): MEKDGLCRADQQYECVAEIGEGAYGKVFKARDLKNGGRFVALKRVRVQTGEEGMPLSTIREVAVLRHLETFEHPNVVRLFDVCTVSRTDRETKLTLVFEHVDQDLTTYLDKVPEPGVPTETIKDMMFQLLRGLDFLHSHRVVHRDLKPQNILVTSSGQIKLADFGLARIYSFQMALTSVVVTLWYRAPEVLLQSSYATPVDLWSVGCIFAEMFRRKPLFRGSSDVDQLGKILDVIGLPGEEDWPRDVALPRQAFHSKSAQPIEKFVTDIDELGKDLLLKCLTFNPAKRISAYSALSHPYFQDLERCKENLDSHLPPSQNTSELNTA
UniProt P50750, sequence (P50750 whole entry, looked up): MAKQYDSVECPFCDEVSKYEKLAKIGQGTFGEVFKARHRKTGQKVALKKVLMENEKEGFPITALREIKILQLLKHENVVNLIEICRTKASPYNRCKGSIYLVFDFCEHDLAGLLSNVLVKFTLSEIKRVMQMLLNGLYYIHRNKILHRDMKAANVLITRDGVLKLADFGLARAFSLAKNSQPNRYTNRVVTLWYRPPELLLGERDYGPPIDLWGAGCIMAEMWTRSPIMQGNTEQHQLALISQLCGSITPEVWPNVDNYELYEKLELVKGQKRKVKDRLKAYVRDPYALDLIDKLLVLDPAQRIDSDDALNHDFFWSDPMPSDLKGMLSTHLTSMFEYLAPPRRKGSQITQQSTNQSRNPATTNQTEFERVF
UniProt Q5T5Y3, sequence (Q5T5Y3 whole entry, looked up): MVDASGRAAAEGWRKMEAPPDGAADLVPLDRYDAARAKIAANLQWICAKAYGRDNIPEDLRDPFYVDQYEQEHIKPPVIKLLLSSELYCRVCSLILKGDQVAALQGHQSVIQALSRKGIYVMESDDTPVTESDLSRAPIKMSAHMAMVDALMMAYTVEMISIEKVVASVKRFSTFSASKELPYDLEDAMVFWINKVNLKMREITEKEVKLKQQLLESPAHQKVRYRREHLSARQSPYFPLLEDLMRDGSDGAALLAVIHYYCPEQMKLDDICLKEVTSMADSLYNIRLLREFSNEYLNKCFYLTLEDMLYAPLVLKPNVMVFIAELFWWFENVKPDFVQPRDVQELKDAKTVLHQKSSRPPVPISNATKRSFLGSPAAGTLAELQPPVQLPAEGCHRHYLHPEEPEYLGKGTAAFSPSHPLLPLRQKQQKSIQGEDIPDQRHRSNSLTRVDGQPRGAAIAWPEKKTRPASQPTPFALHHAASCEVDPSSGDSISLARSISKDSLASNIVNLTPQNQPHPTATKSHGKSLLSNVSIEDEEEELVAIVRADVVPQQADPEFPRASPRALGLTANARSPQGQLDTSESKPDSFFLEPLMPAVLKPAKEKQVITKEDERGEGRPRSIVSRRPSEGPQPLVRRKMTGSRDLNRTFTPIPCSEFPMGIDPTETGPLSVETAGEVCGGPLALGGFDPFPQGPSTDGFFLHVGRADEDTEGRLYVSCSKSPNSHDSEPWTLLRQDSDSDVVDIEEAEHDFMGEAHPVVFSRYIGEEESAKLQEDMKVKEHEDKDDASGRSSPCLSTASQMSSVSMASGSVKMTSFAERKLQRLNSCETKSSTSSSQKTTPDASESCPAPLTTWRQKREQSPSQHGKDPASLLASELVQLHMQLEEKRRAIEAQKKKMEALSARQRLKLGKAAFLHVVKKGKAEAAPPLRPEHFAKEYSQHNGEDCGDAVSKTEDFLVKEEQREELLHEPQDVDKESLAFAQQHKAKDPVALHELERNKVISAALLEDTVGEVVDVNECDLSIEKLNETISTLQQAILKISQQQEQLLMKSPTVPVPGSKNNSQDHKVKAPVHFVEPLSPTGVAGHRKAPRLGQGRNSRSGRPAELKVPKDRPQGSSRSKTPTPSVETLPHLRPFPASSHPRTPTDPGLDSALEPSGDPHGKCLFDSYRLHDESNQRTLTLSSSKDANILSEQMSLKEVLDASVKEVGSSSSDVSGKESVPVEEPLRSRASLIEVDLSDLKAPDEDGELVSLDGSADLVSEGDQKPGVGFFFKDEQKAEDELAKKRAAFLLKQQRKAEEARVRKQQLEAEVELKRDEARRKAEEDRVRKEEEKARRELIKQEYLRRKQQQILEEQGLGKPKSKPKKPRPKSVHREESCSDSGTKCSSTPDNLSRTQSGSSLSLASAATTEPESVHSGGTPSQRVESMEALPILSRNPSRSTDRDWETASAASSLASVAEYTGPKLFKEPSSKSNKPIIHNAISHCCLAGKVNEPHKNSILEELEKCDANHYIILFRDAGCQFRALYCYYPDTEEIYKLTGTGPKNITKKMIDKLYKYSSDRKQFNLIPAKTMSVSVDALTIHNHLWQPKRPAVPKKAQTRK
UniProt O14757, sequence (O14757 whole entry, looked up): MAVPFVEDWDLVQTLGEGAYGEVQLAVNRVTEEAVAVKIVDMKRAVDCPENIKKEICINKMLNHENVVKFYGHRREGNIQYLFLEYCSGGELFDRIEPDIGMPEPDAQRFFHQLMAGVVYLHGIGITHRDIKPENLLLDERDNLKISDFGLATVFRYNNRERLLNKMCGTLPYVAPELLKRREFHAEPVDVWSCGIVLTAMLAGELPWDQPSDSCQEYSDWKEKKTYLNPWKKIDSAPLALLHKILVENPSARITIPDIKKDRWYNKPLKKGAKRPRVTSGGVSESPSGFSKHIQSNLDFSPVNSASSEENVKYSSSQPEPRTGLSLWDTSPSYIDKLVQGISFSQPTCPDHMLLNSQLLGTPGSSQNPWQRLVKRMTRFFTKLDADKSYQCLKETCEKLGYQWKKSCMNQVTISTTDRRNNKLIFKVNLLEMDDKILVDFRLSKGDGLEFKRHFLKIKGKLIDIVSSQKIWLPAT
UniProt P51946, sequence (P51946 whole entry, looked up): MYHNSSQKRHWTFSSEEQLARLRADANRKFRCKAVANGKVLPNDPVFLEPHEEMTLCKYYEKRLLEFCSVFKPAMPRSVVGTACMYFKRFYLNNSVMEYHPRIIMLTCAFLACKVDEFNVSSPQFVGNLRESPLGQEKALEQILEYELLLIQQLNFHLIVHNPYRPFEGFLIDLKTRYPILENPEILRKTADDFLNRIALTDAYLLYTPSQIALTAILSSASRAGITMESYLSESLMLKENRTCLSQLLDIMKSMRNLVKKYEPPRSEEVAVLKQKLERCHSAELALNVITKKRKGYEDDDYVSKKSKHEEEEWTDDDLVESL
UniProt P51798, sequence (P51798 whole entry, looked up): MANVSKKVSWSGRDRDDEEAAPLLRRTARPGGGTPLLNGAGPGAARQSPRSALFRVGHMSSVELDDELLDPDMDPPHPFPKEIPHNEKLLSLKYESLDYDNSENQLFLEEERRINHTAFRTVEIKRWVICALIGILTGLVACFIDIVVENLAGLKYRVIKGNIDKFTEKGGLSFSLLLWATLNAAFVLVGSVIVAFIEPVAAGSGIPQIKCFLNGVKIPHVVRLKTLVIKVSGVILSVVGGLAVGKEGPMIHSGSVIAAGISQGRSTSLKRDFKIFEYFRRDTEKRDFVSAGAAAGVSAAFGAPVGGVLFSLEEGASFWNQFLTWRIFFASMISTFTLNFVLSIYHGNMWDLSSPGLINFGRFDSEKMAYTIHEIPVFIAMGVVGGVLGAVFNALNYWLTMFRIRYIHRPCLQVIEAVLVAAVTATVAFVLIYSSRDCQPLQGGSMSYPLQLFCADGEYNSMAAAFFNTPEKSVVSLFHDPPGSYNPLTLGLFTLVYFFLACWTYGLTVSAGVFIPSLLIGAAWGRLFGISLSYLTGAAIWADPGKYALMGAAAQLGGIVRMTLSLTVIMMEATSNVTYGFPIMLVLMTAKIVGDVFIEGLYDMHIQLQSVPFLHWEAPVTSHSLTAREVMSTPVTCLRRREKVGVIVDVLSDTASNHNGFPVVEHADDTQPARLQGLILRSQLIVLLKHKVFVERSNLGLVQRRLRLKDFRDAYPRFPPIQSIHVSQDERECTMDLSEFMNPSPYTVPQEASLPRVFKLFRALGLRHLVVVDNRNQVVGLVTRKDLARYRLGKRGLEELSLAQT
UniProt O95319, sequence (O95319 whole entry, looked up): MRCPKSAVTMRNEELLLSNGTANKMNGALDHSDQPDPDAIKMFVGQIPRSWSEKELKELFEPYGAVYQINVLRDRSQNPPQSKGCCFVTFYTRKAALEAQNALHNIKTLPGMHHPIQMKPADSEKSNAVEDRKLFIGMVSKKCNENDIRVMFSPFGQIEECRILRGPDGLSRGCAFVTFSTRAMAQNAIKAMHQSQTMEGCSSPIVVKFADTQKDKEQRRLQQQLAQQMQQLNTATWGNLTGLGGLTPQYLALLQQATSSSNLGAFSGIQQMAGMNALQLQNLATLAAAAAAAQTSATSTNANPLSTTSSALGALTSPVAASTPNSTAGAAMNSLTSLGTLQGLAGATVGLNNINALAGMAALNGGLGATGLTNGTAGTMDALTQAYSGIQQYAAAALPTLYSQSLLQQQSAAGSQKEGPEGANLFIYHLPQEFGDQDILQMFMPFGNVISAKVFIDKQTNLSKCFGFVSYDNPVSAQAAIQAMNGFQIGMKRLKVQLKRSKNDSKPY
UniProt P19397, sequence (P19397 whole entry, looked up): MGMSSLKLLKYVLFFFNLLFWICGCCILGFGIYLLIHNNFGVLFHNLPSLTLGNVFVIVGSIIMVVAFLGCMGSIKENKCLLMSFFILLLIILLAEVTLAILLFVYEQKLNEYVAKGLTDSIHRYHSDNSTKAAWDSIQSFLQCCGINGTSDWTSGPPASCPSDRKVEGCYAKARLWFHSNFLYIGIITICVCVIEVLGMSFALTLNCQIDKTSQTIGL
UniProt Q9NRR8, sequence (Q9NRR8 whole entry, looked up): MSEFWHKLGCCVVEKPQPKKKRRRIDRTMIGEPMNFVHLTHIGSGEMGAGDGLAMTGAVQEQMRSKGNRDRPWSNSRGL

log2 fold change, inactive:
CLCN7 (UniProt P51798) 0.049
CCZ1 (UniProt P86791) 0.025
C1D (UniProt Q13901) -0.008
CNOT7 (UniProt Q9UIV1) -0.04
CDC42BPA isoform 6 (UniProt Q5VT25) 0.026
COMMD1 (UniProt Q8N668) 0.016
CETN3 (UniProt O15182) 0.032
C4orf33 (UniProt Q8N1A6) 0.155
CDK9 isoform 2 (UniProt P50750) -0.019
CDC25B isoform 4 (UniProt P30305) -0.012
CHEK1 (UniProt O14757) 0.046
CD53 (UniProt P19397) 0.074
CRTC2 (UniProt Q53ET0) -0.043
CDK4 (UniProt P11802) 0
CNOT1 (UniProt A5YKK6) 0.013
CPSF1 (UniProt Q10570) 0.011
CLUH, A0A494C0R8 0.068
CEPT1 (UniProt Q9Y6K0) 0.067
CELF2 isoform 3 (UniProt O95319) -0.049
CDC42SE1 (UniProt Q9NRR8) -0.017
CASP3 (UniProt P42574) 0.014
CDK12 (UniProt Q9NYV4) -0.101
COQ9 (UniProt O75208) 0.025
COMMD2 (UniProt Q86X83) 0.134
CDK6 (UniProt Q00534) 0.011
CA8 (UniProt P35219) 0.044
CA1 (UniProt P00915) 0.045
CLSPN (UniProt Q9HAW4) -0.016
CCNH (UniProt P51946) -0.001
CLPP (UniProt Q16740) -0.035
CHD4 isoform 2 (UniProt Q14839) 0.058
CAMSAP1 isoform 3 (UniProt Q5T5Y3) -0.011
CCDC57 (UniProt Q2TAC2) 0.018
CHST11 (UniProt Q9NPF2) -0.044
CRLF3 (UniProt Q8IUI8) 0.041
CAD (UniProt P27708) 0.032
